VDR inh = vitamin D3 receptor (human) inhibition; P11473; VDR-SRC2-3 peptide fluorescence polarization, 2 h; Potency, µM, usual class: inhibitors; 0.93% of 400,000 active; AID 504847
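Compounds are added to VDR with labelled SRC2-3 coactivator peptide and held 2 h at room temperature. Inhibition of the VDR–peptide interaction is then read as a change in fluorescence polarization.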
PLK1 PBD block = inhibitors of human PLK1 polo-box domain binding. P53350. Plk1 PBD binding of FITC phosphopeptide, fluorescence polarization. Potency, µM, hits mostly inhibitors. 2.8% of 360,000 active; further: series mostly up to about 57 µM; nearly all actives have a fitted effect of over 65% in size
PTAP TSG101 blk = blocks PTAP/TSG101 interaction to inhibit HIV-1 budding; Q99816; Fluorescence polarization, FITC-PTAP peptide / Tsg101 binding; Potency, µM (highest dose often 115 µM), usual class: inhibitors; 340,000 tested, under 10 active; active means well fitted inhibition curve with a large enough effect in the main read-out, with a control signal flat, not every such curve was filed as active; inconclusive means small, poorly fitted or top-dose-only effect, or effect the other way, or a change in a side signal; inactive means no such curve, though single readings can be large or run the other way
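Compounds were pin-transferred onto Tsg101 binding domain (10 uM final) in HEPES pH 7.5 buffer, then FITC-PTAP peptide was added at 50 nM final. After 20 min at RT, polarization reported peptide displacement across a qHTS concentration series.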
KAT2A inh = GCN5L2 (KAT2A) acetyltransferase inhibition; 0.21% of 390,000 active; Q92830; Potency, µM (top dose mostly 58.9 µM), most hits filed as inhibitors; GCN5L2 HAT assay, ThioGlo1 CoA-SH fluorescence
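qHTS, 1536-well. 20nM enzyme, pH 7.5 HEPES/EDTA/Tween-20 buffer; 15 min compound preinc., RT. Start: 75uM H3(1-25), 70uM AcCoA, 50uM ThioGlo1. Read Ex340/Em540 at t=0 (autofluorescence flag) and t=20 min.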
USP1-UAF1 inh = inhibitors of human USP1/UAF1 deubiquitinase | O94782 | recombinant USP1/UAF1, Ub-Rhodamine cleavage fluorescence | Potency, µM (series often up to 57.1 µM), hits mostly inhibitors | 0.23% of 390,000 active | AID 743255; further: nearly all actives have a fitted effect of over 60% in size
Target sequence (O94782 whole entry, looked up): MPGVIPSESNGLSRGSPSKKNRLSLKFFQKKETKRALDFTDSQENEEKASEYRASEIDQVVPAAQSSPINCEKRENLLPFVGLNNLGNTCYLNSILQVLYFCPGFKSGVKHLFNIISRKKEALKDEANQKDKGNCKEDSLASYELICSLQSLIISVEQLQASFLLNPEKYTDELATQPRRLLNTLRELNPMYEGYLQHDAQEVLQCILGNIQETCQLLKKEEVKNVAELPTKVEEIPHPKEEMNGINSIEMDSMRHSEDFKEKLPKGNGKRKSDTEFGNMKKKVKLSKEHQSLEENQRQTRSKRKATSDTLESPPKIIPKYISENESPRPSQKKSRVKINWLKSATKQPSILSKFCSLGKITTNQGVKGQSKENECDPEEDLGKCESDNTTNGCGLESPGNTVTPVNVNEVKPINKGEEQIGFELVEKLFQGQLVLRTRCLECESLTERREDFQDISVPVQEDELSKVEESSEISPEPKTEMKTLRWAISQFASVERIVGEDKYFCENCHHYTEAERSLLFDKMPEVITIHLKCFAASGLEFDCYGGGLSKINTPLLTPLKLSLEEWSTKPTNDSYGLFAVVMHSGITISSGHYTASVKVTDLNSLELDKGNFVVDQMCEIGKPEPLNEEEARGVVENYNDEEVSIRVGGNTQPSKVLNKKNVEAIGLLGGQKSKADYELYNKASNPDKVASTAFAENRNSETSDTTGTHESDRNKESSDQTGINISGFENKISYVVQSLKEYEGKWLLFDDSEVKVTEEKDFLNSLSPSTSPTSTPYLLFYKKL
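USP1/UAF1 complex at 1 nM was preincubated with compound for 15 min at room temperature, then Ub-Rho substrate (150nM final) was added. Fluorescence (480/540 nm) was read kinetically, 6 reads every 60 seconds.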
Numbers stand for hits; - = inactive; ? = inconclusive; . = no result shown; [ ] = remark or other dose. The list is not random: actives were taken first. Their share in the collection is about 3%. Unless noted, the call rests on the fitted dose curve; in most records, active means well fitted curve in the direction sought with a large enough effect; inconclusive means small, poorly fitted or top-dose-only effect, or another doubt; inactive means no such curve, though single readings can be large; an effect the other way counts as inactive or inconclusive.

SMILES	VDR inh	PLK1 PBD block	PTAP TSG101 blk	KAT2A inh	USP1-UAF1 inh
C=C(C)[C@@]12OC3(c4ccccc4)O[C@@H]1[C@@H]1[C@@H]4O[C@]4(CO)[C@@H](O)[C@]4(O)C(=O)C(C)=C[C@H]4[C@@]1(O3)[C@H](C)[C@H]2OC(=O)/C=C/C=C/c1ccccc1	-	.	.	-	.
Cc1ccccc1N1C(=O)NC(=O)/C(=C/c2ccc(N3CCOCC3)o2)C1=O	-	-	?	-	25.1µM
O=C(O)Cn1cc(/C=C2\C(=O)NC(=O)N(Cc3ccco3)C2=O)c2ccccc21	?	9.47µM	-	-	-
O=[N+]([O-])c1ccc(NCCNc2ccc([N+](=O)[O-])cc2)cc1	?	-	-	.	-
CNNC	?	.	.	-	.
CCc1ccc(N2C(=O)NC(=O)/C(=C\C=C\c3ccco3)C2=O)cc1	?	1.34µM	-	-	-
CCOC(=O)N(c1ccccc1)P1(=S)OCC(C)O1 (configuration not stated)	-	-	.	-	-
COc1ccc(OC)c(C2=NS(=O)(=O)N(C)C(C(=O)N3CCC4(CC3)OCCO4)=C2)c1	-	29.9µM	-	-	-
Cn1c(O)c(C(=N)COc2ccccc2)c(=O)n(C)c1=O	-	-	-	-	-
C/C=C1/C[N@@+]2(C)CC[C@]34C(=C(C=O)[C@H]1C[C@H]32)Nc1ccccc14	?	.	.	-	.
O=C1C=C(N2CC2)c2ccccc2C1=O	.	15µM	.	.	7.08µM
O=C1NC(=O)N(c2ccccc2F)C(=O)/C1=C/c1cn(CC(=O)N2CCOCC2)c2ccccc12	?	4.74µM	-	-	-
Cc1cc(C)cc(N2C(=O)NC(=O)/C(=C\C=C\c3ccco3)C2=O)c1	-	1.68µM	-	-	-
C[n+]1c(-c2ccccc2)c2cc(N)ccc2c2ccc(N)cc21	-	-	-	-	?
CCCCN1C(=O)/C(=C\c2ccco2)C(=O)N(CCc2ccccc2)C1=O	-	0.844µM	-	39.8µM	-
C[C@@]12CCC(=O)C=C1C=C[C@H]1[C@H]3CC[C@](O)(CCC(=O)O)[C@]3(C)CC[C@@H]12	-	.	.	-	.
O=C1NC(=S)N(c2ccccc2F)C(=O)/C1=C\c1cccs1	?	7.52µM	-	-	-
C#CCN(C[C@@H]1[C@@H](OC(=O)Nc2c(C)noc2C)[C@@H](OC(=O)Nc2c(C)noc2C)Cn2c(=O)n(CCCCCC)c(=O)n21)S(=O)(=O)c1ccc(C)cc1	.	?	.	.	-
COc1ccc(OC)c(N=Cc2c(O)n(Cc3ccccc3)c(=S)[nH]c2=O)c1	-	-	?	?	28µM
O=[N+]([O-])c1cccc(C2N3CCCN23)c1 (configuration not stated)	-	-	-	-	-
NCC[C@H](NC(=O)[C@@H](N)CCCN=C(N)N[N+](=O)[O-])C(N)=O	-	.	.	-	.
CCN1C(=O)NC(=O)/C(=C\c2cn(CC(=O)N3CCCCC3)c3ccccc23)C1=O	-	?	?	-	-
[S]=[Sb][S][Sb]=[S]	-	.	.	-	.
O=C1NC(=S)NC(=O)C1C(=O)Nc1ccccc1	-	.	.	-	.
Oc1cc[c]([Hg][Cl])cc1	3.98µM	.	.	0.141µM	.
SMILES	VDR inh	PLK1 PBD block	PTAP TSG101 blk	KAT2A inh	USP1-UAF1 inh
C[C@H](CCC(=O)O)C[C@H](C)C[C@H](C)C(=O)/C=C(\O)[C@H](C)C[C@H](C)C/C=C/[C@@H](C)[C@@H](O)[C@@H](C)[C@@H](O)C[C@@H]1CC[C@@](C)([C@H]2CC[C@@](C)([C@@H](C)O)O2)O1	?	.	.	-	.
COc1cc2c3cc1Oc1c(OC)c(OC)cc4c1[C@@H](Cc1ccc(OC(=O)c5ccc([N+](=O)[O-])cc5)c(c1)Oc1ccc(cc1)C[C@@H]3N(C)CC2)N(C)CC4	?	.	.	-	.
CCc1ccccc1N1C(=O)NC(=O)/C(=C\c2cc(C)n(C)c2C)C1=O	?	-	-	-	-
O=C(O)CCCC[C@H]1SC[C@H]2NC(=O)N[C@@H]21	-	.	.	-	.
O=[N+]([O-])NC1=NCN(Cc2ccco2)CN1Cc1ccco1	?	26.7µM	-	-	-
CC1(C)C(=O)[C@@H]2OC2[C@@]2(C)C1CC(O)[C@]1(C)C2CC[C@@]2(C)C(c3ccoc3)OC(=O)C3OC312 (some centres not stated)	-	.	.	-	.
CCOC(=O)c1cc(C)sc1/N=C/C1C(=O)NC(=S)NC1=O	?	5.3µM	-	-	-
Nc1ccc2ccc3cccc[n+]3c2c1	-	0.67µM	?	-	28µM
Cc1cc(/C=C2\C(=O)NC(=O)N(c3ccccc3F)C2=O)c(C)n1-c1cc(C(=O)O)cc(C(=O)O)c1	-	?	-	-	-
[O]=[Sb]([OH])([OH])[c]1ccccc1	79µM	.	.	.	.
CCc1ccccc1N1C(=O)/C(=C/c2ccc(N3CCN(C)CC3)o2)C(=O)NC1=S	-	-	?	-	?
O=C1c2ccccc2-c2cc3ccccc3cc21	-	-	-	.	-
Cc1cc(/C=C2/C(=O)NC(=O)N(Cc3ccco3)C2=O)c(C)n1-c1ccccc1O	-	-	-	-	-
CC1CC2CCC(O2)C(C)C(=O)OC(C)CC2CCC(O2)C(C)C(=O)OC(C)CC2CCC(O2)C(C)C(=O)OC(C)CC2CCC(O2)C(C)C(=O)O1 (configuration not stated)	-	.	.	-	.
CCOP1(=S)Oc2cc3c(cc2C(C(=O)OC)(C(F)(F)F)O1)OCO3 (configuration not stated)	79.4µM	23.8µM	-	-	-
CCOC(=O)N(c1ccccc1)P1(=S)OCCO1	79µM	12µM	-	-	-
O=C1C(Cl)=C(Cl)C(=O)C(Cl)=C1Cl	0.708µM	.	.	?	.
CCCCC/C=C\C/C=C\C/C=C\C/C=C\CCCC(=O)NC1CC1	?	.	.	-	.
Cc1cccc(N2C(=O)NC(=O)/C(=C\c3cc(C)n(-c4sc5c(c4C#N)CCCC5)c3C)C2=O)c1C	16µM	0.75µM	-	-	?
O=C(O)[C@@H]1Cc2[nH]cnc2C(c2cccnc2)N1 (some centres not stated)	-	.	.	.	.
COc1ccc(N2C(=O)/C(=C/c3ccc(OC)c(OC)c3)C(=O)NC2=S)cc1	?	7.52µM	-	-	-
COc1ccc2c3c1OC1C[C@@H](O)C=C[C@@]31CCN(C)C2 (some centres not stated)	-	.	.	-	.
CC[C@@H](CO)NC(=O)[C@H]1C=C2c3cccc4c3c(cn4C)C[C@H]2N(C)C1	31.6µM	.	.	-	.
Cc1ccc(N2C(=O)NC(=O)/C(=C\c3cn(CC(=O)O)c4ccccc34)C2=O)cc1	-	26.7µM	-	-	-
O=C(O)Cn1cc(/C=C2\C(=O)NC(=O)N(c3ccc(Br)cc3)C2=O)c2ccccc21	?	2.99µM	-	-	?
CCOC(=O)c1c(-n2c(C)cc(C=C3C(=O)NC(=O)NC3=O)c2C)sc2c1CCCC2	-	?	-	-	-
COc1ccc(N=Cc2c(O)n(Cc3ccccc3)c(=S)[nH]c2=O)c(OC)c1	-	-	-	-	-
O=S(=O)(c1ccc(O)cc1)c1ccc(O)cc1	-	-	-	-	-
